High-throughput results as filed in PubChem BioAssay.
Only some compounds are listed: those with a hit (about 11% of all), similar ones and a draw of the others.
Luciferase inh: Photinus pyralis luciferase inhibition; 76,000 tested, 2.5% active; Potency, µM (highest dose often 115 µM), actives largely listed as inhibitors; P08659; AID 1347043; purified P. pyralis luciferase, luminescence, biochemical; also: nearly all actives have a fitted effect of over 65% in size
Target sequence (P08659 whole entry, looked up): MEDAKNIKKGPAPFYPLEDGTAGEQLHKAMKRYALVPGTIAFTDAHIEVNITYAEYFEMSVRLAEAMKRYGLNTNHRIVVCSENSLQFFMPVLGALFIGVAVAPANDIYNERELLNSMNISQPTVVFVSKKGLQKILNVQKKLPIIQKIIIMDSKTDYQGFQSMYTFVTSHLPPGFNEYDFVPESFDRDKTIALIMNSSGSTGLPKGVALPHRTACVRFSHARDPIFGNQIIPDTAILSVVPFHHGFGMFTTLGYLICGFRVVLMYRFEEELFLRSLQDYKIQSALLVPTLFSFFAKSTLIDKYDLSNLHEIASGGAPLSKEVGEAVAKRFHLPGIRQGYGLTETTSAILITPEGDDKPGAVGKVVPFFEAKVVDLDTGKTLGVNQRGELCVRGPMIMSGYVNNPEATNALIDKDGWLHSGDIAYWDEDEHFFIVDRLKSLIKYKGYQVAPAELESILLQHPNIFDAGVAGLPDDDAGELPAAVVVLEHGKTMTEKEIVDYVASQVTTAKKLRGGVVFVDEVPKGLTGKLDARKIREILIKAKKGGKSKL
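Purified P. pyralis luciferase (10nM final) in 50mM Tris acetate pH 7.5, 10mM Mg acetate, 0.01% Tween-20, 0.05% BSA with 10uM D-luciferin and 10uM ATP. Compounds titrated qHTS. Luminescence imaged on CCD.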
HEK cytotox: HEK 293 cell cytotoxicity | HEK 293 viability, ATP luminescence (CellTiter-Glo), 48-72 h | Potency, µM (doses to about 115 µM), inactives show top-dose activity change, negative = cytotoxicity, hits mostly inhibitors | 94,000 tested, 6.6% active | AID 1345083; also: nearly all actives have a fitted effect of over 60% in size
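Pintool-delivered compounds were incubated with HEK 293 cells (250 cells/well) at 37 degree Celsius for 48 or 72 hr. ATP-dependent luminescence (CellTiter-Glo) then reported remaining viable cells.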
NIH3T3 tox: cytotoxic compounds in NIH 3T3 cells | 94,000 tested, 4.3% active | NIH 3T3 viability, CellTiter-Glo ATP luminescence, 48-72 h | Potency, µM (titrated, usually from 96.7 µM), inactives show top-dose activity change, negative = cytotoxicity, most hits filed as inhibitors; also: nearly all actives have a fitted effect of over 55% in size
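Cytotoxicity was measured by CellTiter-Glo ATP luminescence after 48 or 72 h compound exposure at 37 °C. Mouse NIH 3T3 fibroblasts were seeded at 400 cells/well and dosed by 23 nL pin transfer.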
hNpr1 antagonist: blocks ANP-stimulated signaling of human Npr1 receptor. P16066. HEK293 hNpr1 GloSensor cGMP, ANP-stimulated luminescence. Potency, µM (titrated, usually from 46.3 µM), for inactives: top-dose activity change, negative = inhibition, usual class: inhibitors. 76,000 tested, 1.6% active; calls by dose curve; also: nearly all actives have a fitted effect of over 60% in size
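HEK293 cells stably expressing human Npr1 and cGMP GloSensor pGS-40F, loaded 2 h with 2% GloSensor reagent, given compound 30 min at room temperature. Luminescence read before and 20 min after 0.1 nM hNppA.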
* = called active by the depositor; i = inactive; u = inconclusive; x = not tested or not shown; [ ] = another dose, or the depositor's remark. Unless noted, calls follow the shape of the dose curve; as a rule, active = well fitted curve in the direction sought with a large enough effect; inconclusive = small, poorly fitted or top-dose-only effect, or another doubt; inactive = no such curve, though single readings can be large; an effect the other way counts as inactive or inconclusive. % is scaled to controls: 0 for no effect and ±100 for the full control effect; potency is read from the fitted curve at half-maximal effect.

SMILES	Luciferase inh	HEK cytotox	NIH3T3 tox	hNpr1 antagonist
Cc1cnc(CCNC(=O)NCC(C)C)n1C1CCCCCC1	x	-3%	-32%	x
COc1ccc(-c2nc(C(C)C)nc3c2CCN(C(C)=O)CC3)cc1	i	-9%[172 µM]	-27%[138 µM]	3%[70.6 µM]
CNC(=O)c1cc(C2CC2)nc2onc(C3CCN(C(=O)c4cccc(OC)c4)CC3)c12	x	-5%	-13%	x
CNC(=O)c1cc(C)nc2onc(C3CCN(C(=O)c4ccccc4C)CC3)c12	x	-27%	-26%	x
Cc1ccc(Cl)cc1N1CCN(C(=O)CCn2ccn3nc4c(c3c2=O)CCCC4)CC1	i	u	u	u
CCN1C(=O)CCc2cc(NC(=O)c3ccc(OC)cc3C)ccc21	25µM*	71µM*	u	-2%
CNC(=O)c1cc(C2CC2)nc2onc(C3CCN(C(=O)c4ccccc4)C3)c12 (stereo not drawn)	x	-11%	-21%	x
O=C(NCc1ccc(Cl)cc1)C1CCCN(c2ccnc3ccnn23)C1 (stereo not drawn)	x	50µM*	u	x
O=C1COc2ccc(-c3ccncc3)nc2CN1Cc1ccccc1F	i	u	89µM*	1%[70.6 µM]
O=C1COc2ccc(-c3cccc(O)c3)nc2CN1CCOc1ccccc1	i	100µM*	u	u
Cc1ccccc1[S+](=O)([O-])N1CCC2(CC1)OCCN(Cc1ccccc1)C2=O	i	u	u	-5%[70.6 µM]
COc1cccc(-c2ccc(C(=O)NCCNC(=O)c3ccccc3C)cc2)c1	x	-27%	-19%	x
O=C(NC1CCN(c2cc(-c3ccccc3)[nH]n2)CC1)c1ccc2ccccc2n1	i	50µM*	28µM*	-24%
CC(C)NC(=O)C[C@@H]1C[C@H]2O[C@H](CNC3CCC3)[C@@H](O)[C@H]2O1	i	i	1%[174 µM]	4%[70.6 µM]
COc1ccc(CNc2cc3c(cn2)CN(Cc2ccccc2)CCN3)cc1OC	i	63µM*	40µM*	0%[70.6 µM]
CSCCNC(=O)C1CCN(c2nccc(Nc3ccccc3Cl)n2)CC1	x	u	35µM*	x
CN(C)c1nc(NCCN2CCOC2=O)ncc1F	i	-14%	-4%	-4%
CN(Cc1ccon1)C(=O)C1CCN(C(=O)C2CCC2)CC1	i	-2%	3%	1%
CC(NC(=O)C1(c2ccc(NS(C)(=O)=O)cc2)CCCCC1)c1ccccc1 (stereo not drawn)	i	-9%	-8%	4%
CCNC(=O)N1CCc2cc(OC)c(OC)cc2C1CNC(=O)c1ccccc1C (stereo not drawn)	i	-17%	-21%	7%
CCc1nn(-c2ccc(F)cc2)c(Oc2ccccc2)c1CCC(=O)N1CCCC1	i	45µM*	u	-27%
COc1ccc(-c2ccnc(-c3nnc(C)n3CCN3CCOCC3)c2)cc1OC	i	-25%[172 µM]	100µM*	1%[70.6 µM]
COc1ccccc1CC(=O)NC1CCN(c2cc(-c3ccccc3)[nH]n2)C1 (stereo not drawn)	i	u	-31%	-15%
COc1ccc(CNC(=O)N2CCC(c3noc(-c4ccccc4)n3)C2)cc1 (stereo not drawn)	i	45µM*	u	u
CC(=O)N1CCC(N2C[C@@H]3C[C@H]2C(=O)N(Cc2ccc(OC(F)(F)F)cc2)c2ccccc2O3)CC1	i	u	u	-1%
SMILES	Luciferase inh	HEK cytotox	NIH3T3 tox	hNpr1 antagonist
O=C1NC(=NC2CCCC2)C2(CCN(Cc3ccc(F)cc3)C2)N1c1cccnc1 (stereo not drawn)	x	-15%	22µM*	x
CCOCCOC1CCN(C(=O)Nc2ccc(OC)cc2)CC1	i	-10%	-24%	-1%
COc1ccccc1Nc1ncc2c(n1)CN([S+](=O)([O-])c1ccccc1)CCN2	i	100µM*	u	-11%[70.6 µM]
CCOC(=O)C1(Cc2ccc(F)cc2F)CCCN(S(=O)(=O)c2c(C)noc2C)C1 (stereo not drawn)	i	40µM*	u	5%
Cc1cc(C)cc(NC(=O)N2[C@@H]3CC[C@H]2CC(NC(=O)c2ccc(F)cc2)C3)c1 (stereo partly drawn)	i	40µM*	u	-6%
O=C(NC1CCCN(c2cc(-c3ccc(F)cc3)[nH]n2)C1)c1ccc(Br)o1 (stereo not drawn)	u	32µM*	u	-21%
O=C(Cc1c(F)cccc1Cl)N1CCC(c2noc(COc3ccc(F)cc3)n2)CC1	i	89µM*	u	u
CCOc1ccc(CC(=O)NC2CCN(c3cc(-c4ccccc4)[nH]n3)C2)cc1OCC (stereo not drawn)	i	u	u	-4%
O=C(NCCc1ccc(Cl)cc1)c1ccc2nnc(C3CCOCC3)n2c1	x	i	-29%	x
CC1(c2noc(-c3ccccn3)n2)CCN(C(=O)CCC(=O)N2CC(=O)Nc3ccccc32)CC1	i	11%	3%	1%
CNC(=O)c1cc(-c2ccccc2F)cc2c1OCCN2Cc1cccnc1	i	89µM*	u	-28%[70.6 µM]
C[S+](=O)([O-])N1CCC(c2nnc3n2C(C(=O)NCc2ccc(Cl)cc2)CC3)CC1 (stereo not drawn)	x	i	0%	x
CN1CCCC(CN(CCc2ccccc2)C(=O)c2cc(C#N)cn2C)C1 (stereo not drawn)	i	1%	-8%	3%
Cc1noc(C)c1-c1cc2c(c(-c3cnn(C)c3)c1)C(=O)N(C)C2	i	-42%[172 µM]	u	1%[70.6 µM]
COc1ccc(C(=O)N[C@@H]2CN(C(=O)Nc3ccc(F)cc3)CCC[C@H]2O)cc1	u	u	100µM*	-15%[70.6 µM]
O=C(CCc1ccccc1)N1C[C@@H](CO)[C@@H]2Oc3ccc(Cl)cc3[C@@H]21	x	79µM*	u	x
Cc1ccc(-c2cc3c(ccn3C)c(C(=O)NCCc3cnc[nH]3)n2)cn1	i	u	28µM*	5%[70.6 µM]
CCn1nccc1C(=O)N1CCC(CCn2c(C)cnc2C)CC1	x	u	-28%	x
CNC(=O)c1cc(-c2ccc(CO)cc2)cc2c1OCCN2Cc1cccnc1	i	-3%[172 µM]	45µM*	10%[70.6 µM]
Cc1c(-c2ccccc2)[nH]c2c(CNC(=O)Cn3ccc(=O)[nH]c3=O)cc(Cl)cc12	u	u	u	1%
COc1cc(CN(C)C(=O)c2c(C)noc2-c2ccc(C(C)(C)C)cc2)cc(OC)c1OC	i	40µM*	u	-20%
COC1CCN(C(=O)Cc2c[nH]c3ncc(-c4cccnc4)cc23)CC1	i	4%[172 µM]	79µM*	1%[70.6 µM]
CCc1nc2c(c(-c3ccc(OC)cc3)n1)CN(C(=O)c1ccccc1)CC2	x	1%	14µM*	x
Cc1nn(-c2ccc(F)cc2)c(Oc2cccc(F)c2)c1CCC(=O)N1CCSCC1	i	35µM*	u	-17%
